# Experimental data published in PubChem BioAssay.
# This is one part of the list. A number with no mark means an inactive call. The source made the active and inactive calls. Unless noted, no stated cut-off is given here; in the data, active means inhibition above about 13%; inactive means the rest.
# Test system: not listed separately
# Assay: BSA probe fluorescence interference – biochemical, TAMRA-labeled BSA, counter-screen for TCR-CD3 interaction inhibitor project (AID 652035; in the data active means inhibition above about 23%;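 further: 0% = buffer low control and 100% = reference high control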)
# Settings: TAMRA-labeled BSA probe fluorescence counterscreen; at 9.4 µM; hits give high values
row,SMILES,inhibition [%]
1,CCOc1ccc(-n2c(O)c(/C=N/Nc3nnc(C)c(=O)[nH]3)c3ccccc3c2=O)cc1,-21.4
2,COc1ccc(CC(=O)N/N=C/c2cc([N+](=O)[O-])cc(Br)c2O)cc1,-11.9
3,COc1cc(C(=O)NCC2(c3ccccc3)CCCC2)ccc1OC(C)C,1.07
4,C=CCn1c(=O)c(C(=O)Nc2ncccc2O)c(O)c2ccccc21,-7.93
5,O=c1c2ccccc2c(-c2ccccc2)nn1-c1ccccn1,-1.19
6,Cc1cc2ccccc2n1CCNC(=O)COc1ccc2ccccc2c1,8.77

# Test system: T-cell receptor (TCR)-CD3 interaction, human
# Assay: blockers of TCR binding to CD3 – biochemical, fluorescence, TAMRA-labeled TCR probe, confirmation (AID 652036; in the data active means inhibition above about 19%)
# Settings: TAMRA-labeled TCR probe fluorescence binding assay; at 9.4 µM; hits give high values
row,SMILES,inhibition
1,CCOc1ccc(-n2c(O)c(/C=N/Nc3nnc(C)c(=O)[nH]3)c3ccccc3c2=O)cc1,26% (active)
2,COc1ccc(CC(=O)N/N=C/c2cc([N+](=O)[O-])cc(Br)c2O)cc1,40% (active)
3,COc1cc(C(=O)NCC2(c3ccccc3)CCCC2)ccc1OC(C)C,2.19%
4,C=CCn1c(=O)c(C(=O)Nc2ncccc2O)c(O)c2ccccc21,16.6%
5,O=c1c2ccccc2c(-c2ccccc2)nn1-c1ccccn1,-0.97%
6,Cc1cc2ccccc2n1CCNC(=O)COc1ccc2ccccc2c1,2.99%

# Test system: not listed separately
# Assay: VP16-driven transactivation reporter suppression – cell-based, luminescence, HEK293, counter-screen for COUP-TFII antagonist project (AID 687007)
# Settings: HEK293 Gal4-VP16 luciferase reporter, at 8.5 µM, hits give high values
row,SMILES,inhibition [%]
1,O=C(Nc1ccc(S(=O)(=O)NCC2CCCO2)cc1)c1ccc(F)cc1 (centres undefined),3.93
2,NS(=O)(=O)c1ccc(CCNC(=O)c2ccc(Cl)c(S(=O)(=O)N3CCCCCC3)c2)cc1,5.82
3,Cc1ccccc1OCC(=O)Nc1ccc(N2CCN(C(=O)C(C)C)CC2)c(Cl)c1,-4.24
4,CN(CCc1ccccc1)C(=O)c1cccc(NC(=O)Cc2cccc(NC(=O)C3CCCN(C(=O)CCc4ccccc4)C3)c2)c1 (centres undefined),-3.76
5,CCN(CC)P(=O)(C(NC(=O)OC)C(F)(F)C(F)(F)C(F)(F)C(F)F)N(CC)CC (centres undefined),7.83
6,Cc1ccc(NC(=O)C2CC(=O)N(c3ccc4c(c3)OCCO4)C2)cc1S(=O)(=O)N1CCCCCC1 (centres undefined),-2.18
7,Cc1ccc(CNC(=O)Nc2nnc([C@H]3C[C@H](O)[C@@H](CO)O3)s2)cc1,-1.25
8,CCOC(=O)N1CCN(C(=O)C[C@@H]2C(=O)N(CCc3ccc(Cl)cc3)C3=CCCC[C@]32C(=O)OCC)CC1,-8.45
9,c1ccc(Cc2ccc(OCCn3ccnc3)cc2)cc1,-6.15
10,CCC(=O)Nc1ccc(C(=O)CSc2nnc(CNc3ccc(Cl)cc3)o2)cc1OC,-6.4
11,CCc1ccc(-c2nc(SCC(=O)NC3CCCC3)n[nH]2)cc1,-22.9
12,CCOC(=O)C1(CCOc2ccccc2)CCN(Cc2cc(OC)cc(OC)c2)CC1,6.8
13,CN(c1cccc(NC(=O)c2ccc(CN3CCc4ccccc4C3)cc2)c1)S(C)(=O)=O,4.04
14,Cc1ccc(Nc2nc(CSc3nnc(-c4ccncc4)n3-c3ccccc3C)cs2)cc1,-8.65
15,Cc1ccc(OCC(=O)Nc2ccc(N3CCN(C(=O)c4ccco4)CC3)cc2)c(C)c1,4.51
16,COc1ccc(NC(=O)C2Cc3c(-c4cccc(NC(C)=O)c4)ccnc3O2)cc1OC (centres undefined),-1.35
17,Cc1ccc(-n2nc3c(=O)n(C(C)C(=O)NCc4ccc5c(c4)OCO5)nc(C)c3c2C)cc1 (centres undefined),-6.28
18,COc1cc(/C=C/C(=O)n2cnc3ccccc32)cc(OC)c1OC,-14.2
19,CN(C(=O)c1cccc(NC(=O)Cc2cccc([N+](=O)[O-])c2)c1)C1CCCCC1,-3.36
20,COc1ccc(OC)c(CNC(=O)Cn2nc(C)c3c(C)n(-c4ccc(C)cc4)nc3c2=O)c1,-4.78
21,O=C(Nc1ccc(S(=O)(=O)N2CCOCC2)cc1)C1CCN(S(=O)(=O)c2ccc(Cl)cc2)CC1,0.86
22,Cc1nc(C(=O)NCc2ccccc2)sc1C1(C)CC(c2cccnc2)=NO1 (centres undefined),-2.73
23,NS(=O)(=O)c1ccc(CCNc2nc(C(F)(F)F)nc3ccccc23)cc1,-10.4
24,N#CC(C#N)=CN=c1ccn(Cc2ccc(Cl)cc2Cl)cc1,-2.5
25,CCCCn1c(SCc2ncc(-c3ccccc3)o2)nc2cc(S(N)(=O)=O)ccc21,6.53
26,Cc1ccccc1CS(=O)(=O)Cc1ccc(C(=O)Nc2ccc(Cl)cc2)o1,-1.58
27,O=C(c1cc(C(=O)N2CCN(c3ccc(F)cc3)CC2)cc([N+](=O)[O-])c1)N1CCN(c2ccc(F)cc2)CC1,-2.78
